CBFb RUNX1 block – CBF-beta/RUNX1 interaction disruption; Q01196+Q13951; AlphaScreen CBFb-His/RUNX1-biotin binding, biochemical; Potency, µM (series often up to 59.8 µM), for inactives: top-dose activity, negative = inhibition, hits mostly inhibitors; 230,000 tested, under 10 active; note: % of control where 0% means no effect
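Read-out: AlphaScreen. Format: His-CBF-beta with biotinylated RUNX1 (30 nM each) preincubated 20 min, compound 15 min, Ni-chelate plus streptavidin beads 90 min; room temperature throughout.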
MBNL1-CUG inh – blocks human MBNL1 binding to CUG repeat RNA | TR-FRET MBNL1-His/biotin-(CUG)12 binding, 665/545 ratio | Potency, µM (top dose mostly 57.5 µM), without a hit: at the top dose activity change, negative = inhibition, actives largely listed as inhibitors | 0.036% of 280,000 active | AID 2675; active = well fitted inhibition curve with a large enough effect in the signal ratio, with a control signal flat, not every such curve was filed as active; inconclusive = small, poorly fitted or top-dose-only effect, or effect the other way, or a change in a side signal; inactive = no such curve, though single readings can be large or run the other way; the % refers to the signal ratio; note: potency is the fitted concentration of half-maximal effect; % is set by controls: 0 for no effect and ±100 for the full control effect
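His-tagged MBNL1 binding to biotinylated (CUG)12 RNA was measured by TR-FRET using terbium anti-His antibody (0.055 ng/ul final) and streptavidin-XL665 (5 nM final). Compounds were titrated 92 nM to 58 uM; 60 min at room temperature.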
KCNH2 3.1 block – inhibitors of human KCNH2 3.1 potassium channel isoform. U2OS KCNH2 3.1, thallium flux FluxOr; stronger effect = lower value. activity change, % (tested at about 1.8 µM). 0.95% of 340,000 active;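 active = maximum activity change below -70%; inconclusive = maximum activity change from -70% to -50%; inactive = maximum activity change above -50%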;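 note: thallium influx rate constant from kinetic fluorescence after stimulation buffer; % is set by controls: 0 for no effect and ±100 for the full control effect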
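Measured as rate of thallium-driven FluxOr signal in transduced U2OS cells carrying the 3.1 channel, read kinetically for 2 min upon stimulation; values are rate constants scaled to DMSO control wells.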
VDR inhibitor – vitamin D3 receptor (human) inhibition; Potency, µM, without a hit: max response, negative = inhibition, most hits filed as inhibitors; VDR-SRC2-3 peptide fluorescence polarization, 2 h; AID 504847; P11473; 0.93% of 400,000 active; note: potency is the fitted concentration of half-maximal effect; % is set by controls: 0 for no effect and ±100 for the full control effect
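The screen uses fluorescence polarization to detect compounds that interfere with recruitment of the SRC2-3 coactivator peptide to VDR; plates are read after 2 h at room temperature.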
hERG WT inh – blocks the wildtype human KCNH2 potassium channel. U2OS, BacMam KCNH2, thallium flux FluxOr; stronger effect = lower value. activity change, % at 1.84 µM. 0.37% of 340,000 active. AID 720551;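 active = maximum activity change below -70%; inconclusive = maximum activity change between -70% and -50%; inactive = maximum activity change above -50%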; note: % is set by controls: 0 for no effect and ±100 for the full control effect
Target sequence (Q12809 whole entry, looked up): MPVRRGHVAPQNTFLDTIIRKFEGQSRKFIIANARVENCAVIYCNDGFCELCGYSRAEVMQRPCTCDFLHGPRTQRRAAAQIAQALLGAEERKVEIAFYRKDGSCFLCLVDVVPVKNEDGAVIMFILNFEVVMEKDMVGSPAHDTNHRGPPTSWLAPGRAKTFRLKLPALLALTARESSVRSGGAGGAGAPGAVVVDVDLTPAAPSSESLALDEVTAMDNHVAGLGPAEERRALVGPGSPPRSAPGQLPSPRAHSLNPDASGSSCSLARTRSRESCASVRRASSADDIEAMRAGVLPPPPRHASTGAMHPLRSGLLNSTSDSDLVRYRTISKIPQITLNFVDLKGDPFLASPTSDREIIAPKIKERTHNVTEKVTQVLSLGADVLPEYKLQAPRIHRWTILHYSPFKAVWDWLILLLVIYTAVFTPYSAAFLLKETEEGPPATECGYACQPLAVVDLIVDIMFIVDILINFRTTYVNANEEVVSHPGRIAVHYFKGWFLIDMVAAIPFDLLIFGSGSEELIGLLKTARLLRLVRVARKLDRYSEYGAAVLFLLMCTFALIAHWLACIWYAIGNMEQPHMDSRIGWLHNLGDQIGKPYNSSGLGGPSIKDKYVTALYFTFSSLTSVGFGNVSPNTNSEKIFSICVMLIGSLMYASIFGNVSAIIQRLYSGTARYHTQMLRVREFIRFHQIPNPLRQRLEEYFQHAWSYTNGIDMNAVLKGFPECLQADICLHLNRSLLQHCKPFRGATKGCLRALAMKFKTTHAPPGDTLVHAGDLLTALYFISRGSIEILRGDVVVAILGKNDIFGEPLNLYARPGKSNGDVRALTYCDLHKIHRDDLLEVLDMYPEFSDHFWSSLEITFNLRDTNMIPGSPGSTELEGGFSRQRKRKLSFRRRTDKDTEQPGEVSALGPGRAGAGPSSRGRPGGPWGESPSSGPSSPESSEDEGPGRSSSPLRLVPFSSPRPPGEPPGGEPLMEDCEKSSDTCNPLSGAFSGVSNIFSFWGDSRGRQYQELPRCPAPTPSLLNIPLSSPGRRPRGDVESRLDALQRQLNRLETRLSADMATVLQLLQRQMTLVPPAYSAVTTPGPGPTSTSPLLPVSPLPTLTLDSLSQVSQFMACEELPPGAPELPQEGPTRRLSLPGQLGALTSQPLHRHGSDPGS
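U2OS cells were transduced with wild-type KCNH2 virus (2.03 x 10^8 / mL) for 4 h at room temperature, then cultured overnight at 37 C. Thallium flux was read with FluxOr dye. Rate constants were normalized to DMSO controls.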
PLK1 PBD block – inhibitors of human PLK1 polo-box domain binding; Potency, µM, for inactives: max response, negative = inhibition, hits mostly inhibitors; 2.8% of 360,000 active; Plk1 PBD binding of FITC phosphopeptide, fluorescence polarization; P53350; note: potency is the fitted concentration of half-maximal effect; series mostly up to about 57 µM; % is set by controls: 0 for no effect and ±100 for the full control effect; nearly all actives have a fitted effect of over 65% in size
* marks the source's active call; other numbers are inactive results; ? = inconclusive; . = not tested or not shown. Sampled rows, rich in hits. Any-hit rate of the full collection: about 3.8%. Unless noted, calls come from the whole dose curve; as a rule, active = well fitted curve in the direction sought with a large enough effect; inconclusive = small, poorly fitted or top-dose-only effect, or another doubt; inactive = no such curve, though single readings can be large; an effect the other way counts as inactive or inconclusive.

SMILES	CBFb RUNX1 block	MBNL1-CUG inh	KCNH2 3.1 block	VDR inhibitor	hERG WT inh	PLK1 PBD block
Cc1ccc(Cc2cnc(NC(=O)c3ccco3)s2)cc1	-4%	0%	9	0%	0	-5%
NC(=O)n1c(O)c(C(=O)c2cccs2)c2cc(Cl)ccc21	?	.	.	45µM*	.	.
CCn1nc(C(=O)OCC(=O)NC(C)C)c2ccccc2c1=O	10%	6%	15	?	-6	19µM*
O=C1C(=Cc2cccs2)C(=O)c2ccccc21	1%	.	-2	8%	7	8.4µM*
CCCOC(=O)c1cccc(Nc2nc(C(=O)OCC)nc3ccccc23)c1	.	.	.	5%	.	.
COC(=O)CC1Oc2ccccc2N(Cc2ccc(C)cc2)C1=O (stereo unspecified)	7%	-4%	2	2%	3	27µM*
CSc1nc(Oc2cccc(C(F)(F)F)c2)cc(C(F)(F)F)n1	1%	5%	2	-23%	2	27µM*
COc1ccc(-c2cccc3c2NC(=O)C3=O)cc1OC	.	.	33	?	-4	27µM*
O=S(=O)(c1ccc(Cl)cc1)N1CCN(c2nc(-c3ccc(F)cc3)nc3cc(Cl)ccc23)CC1	.	.	.	-11%	.	.
CC(C)CCn1nc(C(=O)OCC(=O)NC(C)c2ccccc2)c2ccccc2c1=O (stereo unspecified)	.	.	7	.	-2	0%
COc1ccc(NC(=O)CCNC(=O)C2CCN(S(=O)(=O)c3ccc(OC)cc3)CC2)cc1	.	-1%	8	8%	0	-3%
CN1CCN(C(c2ccc(C(F)(F)F)cc2)c2cc(Cl)c3cccnc3c2O)CC1 (stereo unspecified)	.	8%	.	.	.	.
COc1ccc(C2=Nn3c(nnc3-c3cccc(OC)c3)SC2)cc1	3%	.	.	.	.	.
Cc1ccc(-c2cc3ncc4c(n3n2)-c2ccccc2OC4)cc1	.	.	.	-11%	.	.
COc1cc2ncc3c(-c4ccccc4)nn(-c4ccc(C)cc4)c3c2cc1OC	.	.	.	-3%	.	.
Cc1ccc(S(=O)(=O)N(C(=O)c2ccncc2)c2ccc(OC(=O)c3ccncc3)c3ccccc23)c(C)c1	-11%	12%	-20	-9%	-3	13µM*
CCOc1ccc(CNC(=O)C2CCCN(S(=O)(=O)c3ccc4c(c3)CCCC(=O)N4)C2)cc1 (stereo unspecified)	.	.	.	22%	.	.
COc1ccc(NC(=O)c2sc3nc4n(c(=O)c3c2C)CCC4)cc1Cl	.	.	.	-1%	.	.
CCCCn1c(NC(=O)c2ccc(Br)o2)c(S(=O)(=O)c2ccccc2)c2nc3ccccc3nc21	2%	5%	1	?	7	25µM*
O=C(CN1C(=O)/C(=C/c2ccco2)SC1=S)Nc1ccc(C(=O)O)c(O)c1	.	?	-18	9%	-31	13µM*
C#Cc1cccc(Nc2ncnc3cc(OC)c(OC)cc23)c1	22%	.	.	-2%	.	.
COc1ccc(NS(=O)(=O)c2ccc(O)c(NC(=O)c3cc4c(C)nn(-c5ccc(F)cc5)c4s3)c2)cc1	-16%	6%	-17	-11%	12	75µM*
CC(C)N(Cc1nc(-c2ccc(Cl)cc2)no1)C(=O)c1ccc(C(C)(C)C)cc1	.	.	.	1%	.	.
O=C(O)c1cc(-c2c[nH]c3ccccc23)nc2ccc3ccccc3c12	4%	18%	-98*	-22%	-15	-15%
CCc1nnc(NC(=O)c2ccc(S(=O)(=O)N(C)c3ccccc3)cc2)o1	?	10%	11	-21%	-7	30µM*
SMILES	CBFb RUNX1 block	MBNL1-CUG inh	KCNH2 3.1 block	VDR inhibitor	hERG WT inh	PLK1 PBD block
CSc1nc(-c2ccco2)cc(C(F)(F)F)c1C#N	23%	10%	-7	-25%	12	17µM*
O=c1c(CCc2ccccc2)nc2cnc(Oc3ccccc3)nc2n1C1CC1	.	.	.	-2%	.	.
Cc1ccc2c(c1)c1c3n2CCN(C(=O)c2ccc(C(F)(F)F)cc2)C3CCC1 (stereo unspecified)	.	.	.	-8%	.	.
NC(=S)N=Nc1ccc(NN=C(N)N)cc1	.	?	5	18µM*	-8	3.8µM*
CCOC(=O)C1(Cc2cccc(OC)c2)CCN(Cc2cccn2-c2ccccn2)CC1	7%	-3%	-47	21%	-8	-5%
CCOC(=O)CNC(=O)c1cnc(Nc2ccccc2OC)c2ccccc12	.	?	-3	14%	-1	-3%
Nc1cccc(S(=O)(=O)N2CCOCC2)c1	.	.	.	-9%	.	.
CC(C)CCNC(=O)c1ccc2c(c1)N(Cc1ccccc1F)C(=O)c1ccccc1S2(=O)=O	.	.	.	-6%	.	.
COc1ccc(NC(=O)Cn2c(SCc3ccc(C)cc3)nc3cccnc32)c(OC)c1	.	.	.	1%	.	.
CN1CCN(C2=C(Cl)C(=O)N(c3ccc(Cl)c(Cl)c3)C2=O)CC1	3%	2%	3	?	-8	27µM*
Cc1ccc(O)c(-c2cc(-c3ccccc3F)[nH]n2)c1	4%	4%	1	-2%	-4	1%
CC(C)[C@H](NC(=O)OC(C)(C)C)c1nnc(S(=O)(=O)Cc2c(F)cccc2Cl)o1	2%	-9%	2	?	-2	9.5µM*
COc1ccc(/C=C\C(=O)CC(O)(c2ccccc2)C(F)(F)F)cc1 (stereo unspecified)	-2%	6%	-5	50µM*	3	-9%
Cc1cc(C(=O)c2cccs2)c(N)s1	-14%	19%	-1	?	2	24µM*
Cc1cccc(NC(=O)C(=O)c2cc(C)n(-c3ccccc3)c2C)c1C	.	.	.	30%	.	.
COc1ccc(SCC(c2ccccc2)N2CCN(CC(C)C)CCC2=O)cc1 (stereo unspecified)	0%	.	.	?	.	.
CC1CCCCC1NC(=O)/C(C#N)=C/c1ccc2c(c1)OCCO2 (stereo unspecified)	2%	-8%	-6	-19%	-1	27µM*
CC(CCc1ccc(O)cc1)NCCC(c1ccccc1)c1ccccc1 (stereo unspecified)	.	-7%	-96*	5%	-119*	-21%
Cn1cc(C=C2C(=O)CC(C)(C)CC2=O)c2ccccc21	3%	-4%	1	-18%	19	27µM*
O=C(CSc1ccc(Cl)cc1)NC(=O)NCc1ccco1	-16%	-11%	4	?	-15	3µM*
CCN(C(=O)COC(=O)CSc1ccc([N+](=O)[O-])cc1)C1CCS(=O)(=O)C1 (stereo unspecified)	.	?	-3	?	-1	7.5µM*

Bioassay records (PubChem BioAssay)
